Source: the supplement of paper PMC9135407
Where a name gives a salt, the structure may show the parent alone.

test system: primary human hepatic stellate cells (donor 1); experiment: PSMB2 reference mRNA level vs DMSO (fold); higher = more PSMB2 expression; settings: 48 h
Protocol: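 Secondary qRT-PCR screen in primary human HSCs (donor 1), 384-well plates, with compounds dispensed in quadruplicate and incubated for 48 h. Cells-to-CT lysates were used for multiplexed TaqMan qPCR of ACTA2 or COL1A1 with PSMB2 as reference. Fold changes versus DMSO come from a linear model (Ct_gene ~ Ct_PSMB2 + plate + chemical). A hit is defined as COL1A1 and ACTA2 FC <0.5 (FDR <0.05) with PSMB2 between 0.2 and 2.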

SMILES | PSMB2 reference mRNA level
CC(C)NCCCn1c(Sc2cc3c(cc2I)OCO3)nc2c(N)ncnc21 (33.3333 µM) | 0.581
Cc1ccc(NC(=O)c2ccc(CN3CCN(C)CC3)cc2)cc1Nc1nc(-c2cccnc2)cs1 [Masitinib (AB1010, Masivet)] (6.66667 µM) | 0.679
CS(=O)(=O)CCNCc1ccc(-c2ccc3ncnc(Nc4ccc(OCc5cccc(F)c5)c(Cl)c4)c3c2)o1 (6.66667 µM) | 1.27
CN1CCN(Cc2ccc(-c3cnc4[nH]cc(-c5ccc6[nH]ccc6c5)c4c3)cc2)CC1 (6.66667 µM) | 0.507
CN(C)Cc1c(C(=O)NCCOc2ccc(C(=O)NO)cc2)oc2ccccc12 (33.3333 µM) | 0.5
C#C[C@]1(O)CC[C@H]2[C@@H]3CCC4=Cc5oncc5C[C@]4(C)[C@H]3CC[C@@]21C [Danazol] (33.3333 µM) | 0.993
CCCSc1ccc2[nH]c(NC(=O)OC)nc2c1 [Albendazole] (33.3333 µM) | 1.65
Cc1nc(Nc2ncc(C(=O)Nc3c(C)cccc3Cl)s2)cc(N2CCN(CCO)CC2)n1 (33.3333 µM) | 1.6
C[C@@H](Oc1cc(-c2cnn(C3CCNCC3)c2)cnc1N)c1c(Cl)ccc(F)c1Cl (11.1 µM) | 0.805
CNC(=O)[C@@H](Cc1ccccc1)N(C)C(=O)[C@@H](Cc1ccc2ccccc2c1)N(C)C(=O)/C=C/CC(C)(C)N [Tabimorelin] (33.3333 µM) | 1.83
Cn1cc(C2=C(c3ccc(Cl)cc3Cl)C(=O)NC2=O)c2ccccc21 (33.3333 µM) | 0.517
Clc1ccccc1CNCC1CCC(CNCc2ccccc2Cl)CC1 (stereo not given) (33.3333 µM) | 0.138
CNCc1ccc(-c2[nH]c3cc(F)cc4c3c2CCNC4=O)cc1 (33.3333 µM) | 0.974
O=C(O[C@H]1CN2CCC1CC2)N1CCc2ccccc2[C@@H]1c1ccccc1 [Solifenacin succinate] (33.3333 µM) | 0.935
CCCCCCCCc1ccc(CCC(N)(CO)CO)cc1 [Fingolimod (FTY720) HCl] (11.1 µM) | 3.91
NC[C@@H]1O[C@H](C23CC4CC(CC(C4)C2)C3)Cc2c1ccc(O)c2O (33.3333 µM) | 0.00124
COC(=O)N[C@H](C(=O)N1CCC[C@H]1c1ncc(-c2ccc(-c3ccc(-c4cnc([C@@H]5CCCN5C(=O)[C@@H](NC(=O)OC)C(C)C)[nH]4)cc3)cc2)[nH]1)C(C)C (33.3333 µM) | 3.28
COc1cc2nc(N3CCCN(C)CC3)nc(NC3CCN(Cc4ccccc4)CC3)c2cc1OC (3.33333 µM) | 0.211
Cc1ccc2c(c1)c1c3n2CCNC3CCC1 (stereo not given) [Pirlindole mesylate] (20.6667 µM) | 0.807
COc1ccc(NS(=O)(=O)c2sc3ccc(Cl)cc3c2C)cc1N1CCNCC1 (33.3333 µM) | 0.507

SMILES | PSMB2 reference mRNA level
CC#CCOC(=O)c1c(C)nc2sc3c(c2c1N)CCC(O)C3 (stereo not given) (33.3333 µM) | 0.434
CN1CCC(Nc2ncc3ncnc(Nc4ccc(F)c(Cl)c4)c3n2)CC1 [BIBX 1382 dihydrochloride] (33.3333 µM) | 0.0502
[O-][S+](c1ccccc1)c1ccc2nnnn2n1 (stereo not given) (33.3333 µM) | 0.000399
CC[C@]1(O)C[C@@H]2CN(CCc3c([nH]c4ccccc34)[C@@](C(=O)OC)(c3cc4c(cc3OC)N(C)[C@H]3[C@@](O)(C(=O)OC)[C@H](OC(C)=O)[C@]5(CC)C=CCN6CC[C@]43[C@@H]65)C2)C1 [Vinblastine sulfate] (33.3333 µM) | 0.0998
Clc1ccc(C2(c3ccc(-c4cn[nH]c4)cc3)CCNCC2)cc1 (33.3333 µM) | 0.745
CN1CCN2c3ccccc3Cc3ccccc3C2C1 (stereo not given) [Mianserin hcl] (25.2333 µM) | 1.26
CN1CCN(C2=Cc3ccccc3Oc3ccc(Cl)cc32)CC1 (33.3333 µM) | 0.977
Nc1ccc(C(=O)Nc2cccc(-c3nc(N4CCOCC4)c4oc5ncccc5c4n3)c2)cn1 (6.66667 µM) | 3.27
CNCCCC1c2ccccc2C=Cc2ccccc21 [Protryptyline hydrochloride] (22.2333 µM) | 1.06
O=C(Nc1cc(C(F)(F)F)cc(C(F)(F)F)c1)c1cc(Cl)ccc1O (33.3333 µM) | 1.2
CNCCC(Oc1ccc(C(F)(F)F)cc1)c1ccccc1 (stereo not given) [Fluoxetine hydrochloride] (33.3333 µM) | 0.204
O=S(=O)(NCCNC/C=C/c1ccc(Br)cc1)c1cccc2cnccc12 [H-89, Dihydrochloride] (11.1 µM) | 1.02
CCCCc1oc2ccccc2c1C(=O)c1cc(I)c(OCCN(CC)CC)c(I)c1 (33.3333 µM) | 0.537
CCN(CC)CCCCNc1ncc2cc(-c3c(Cl)cccc3Cl)c(NC(=O)NC(C)(C)C)nc2n1 (33.3333 µM) | 0.792
NC(N)=NC(=O)c1nc(Cl)c(N2CCCCCC2)nc1N [5-(N,N-hexamethylene)amiloride] (33.3333 µM) | 0.641
C[C@@H](CN1CCC(n2c(=O)[nH]c3cc(Cl)ccc32)CC1)NC(=O)c1ccc2ccccc2c1 (33.3333 µM) | 0.16
COc1cc2ncn(-c3cc(OCc4ccccc4C(F)(F)F)c(C(N)=O)s3)c2cc1OC (33.3333 µM) | 1.6
CN1CCCN(C(c2ccccc2)c2ccc(Cl)cc2)CC1 (stereo not given) [Homochlorcyclizine dihydrochloride] (33.3333 µM) | 1.19
COc1ccccc1OCCNCC(O)COc1cccc2[nH]c3ccccc3c12 (stereo not given) [Carvedilol] (33.3333 µM) | 2.15
O=C(Nc1ncc(SCCN2CCCC2)s1)[C@]1(c2ccc(S(=O)(=O)C3CC3)cc2)C[C@H]1C1CCCCC1 (11.1 µM) | 0.35
